From PubChem BioAssay AID1159580 (chemical genetic matrix, 2015)
The campaign covered roughly 5,500 compounds. About 2,000 (36%) were called active. Inconclusive results (about 18%) are left out. This is one part of the list. Values without a mark were called inactive. No stated cut-off is given here; in the data, active means normalized growth mostly below about 0.91 (no sharp cut-off); inconclusive means no clear call, values can overlap the other calls; inactive means mostly above about 0.92.

Experiment: chemical genetic growth profiling, strain panel (AID 1159580);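 further: tested at 20 µM; growth read once vehicle control cultures reached saturation at 30 °C; 1 = growth at the plate median or of vehicle wells; lower values mean less growth of the strain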
Conditions: growth OD

CCOc1nc2cccc(C(=O)OC(C)OC(=O)OC3CCCCC3)c2n1Cc1ccc(-c2ccccc2-c2nn[nH]n2)cc1 (configuration not stated)
normalized growth (S. cerevisiae deletion strains, locus YJR075W, strain HOC1, active compounds read low): 0.989 | normalized growth (S. cerevisiae deletion strains, locus YKL009W, strain mrt4, active compounds read low): 1.1 | normalized growth (S. cerevisiae deletion strains, locus YKL068W, active compounds read low): 0.997 | normalized growth (S. cerevisiae deletion strains, locus YKL085W, strain MDH1 (second series), active compounds read low): 0.994 | normalized growth (S. cerevisiae deletion strains, locus YKL085W, strain MDH1, active compounds read low): 0.994 | normalized growth (S. cerevisiae deletion strains, locus YKL160W, strain elf1, active compounds read low): 1.02 | normalized growth (S. cerevisiae deletion strains, locus YKL190W, strain CNB1, active compounds read low): 0.999 | normalized growth (S. cerevisiae deletion strains, locus YKR001C, strain vps1, active compounds read low): 0.963 | normalized growth (S. cerevisiae deletion strains, locus YKR026C, strain gcn3, active compounds read low): 1.03 | normalized growth (S. cerevisiae deletion strains, locus YKR091W, strain srl3, active compounds read low): 1.02 | normalized growth (S. cerevisiae deletion strains, locus YLL001W, strain dnm1, active compounds read low): 1.03 | normalized growth (S. cerevisiae deletion strains, locus YLL026W, active compounds read low): 1.01 | normalized growth (S. cerevisiae deletion strains, locus YLL041C, strain sdh2, active compounds read low): 1.01 | normalized growth (S. cerevisiae deletion strains, locus YLR027C, strain aat2, active compounds read low): 1.02 | normalized growth (S. cerevisiae deletion strains, locus YLR039C, strain RIC1, active compounds read low): 0.815 | normalized growth (S. cerevisiae deletion strains, locus YLR058C, strain SHM2, active compounds read low): 1.01 | normalized growth (S. cerevisiae deletion strains, locus YLR102C, strain apc9, active compounds read low): 0.998 | normalized growth (S. cerevisiae deletion strains, locus YLR113W, strain HOG1, active compounds read low): 1.03 | normalized growth (S. cerevisiae deletion strains, locus YLR221C, strain rsa3, active compounds read low): 1.01 | normalized growth (S. cerevisiae deletion strains, locus YLR258W, strain gsy2, active compounds read low): 1.02 | normalized growth (S. cerevisiae deletion strains, locus YLR262C, strain YPT6 (second series), active compounds read low): 0.826 (active) | normalized growth (S. cerevisiae deletion strains, locus YLR262C, strain YPT6, active compounds read low): 0.797 | normalized growth (S. cerevisiae deletion strains, locus YLR268W, strain sec22, active compounds read low): 0.981 | normalized growth (S. cerevisiae deletion strains, locus YLR320W, strain mms22, active compounds read low): 0.999 | normalized growth (S. cerevisiae deletion strains, locus YLR330W, strain CHS5, active compounds read low): 1 | normalized growth (S. cerevisiae deletion strains, locus YLR342W, strain FKS1 (second series), active compounds read low): 0.862 | normalized growth (S. cerevisiae deletion strains, locus YLR342W, strain FKS1, active compounds read low): 1.02 | normalized growth (S. cerevisiae deletion strains, locus YLR357W, strain rsc2, active compounds read low): 1.07 | normalized growth (S. cerevisiae deletion strains, locus YLR370C, strain arc18, active compounds read low): 1.02 | normalized growth (S. cerevisiae deletion strains, locus YLR371W, strain rom2, active compounds read low): 0.997 | normalized growth (S. cerevisiae deletion strains, locus YLR384C, strain iki3, active compounds read low): 1.01 | normalized growth (S. cerevisiae deletion strains, locus YLR418C, strain cdc73, active compounds read low): 0.959 | normalized growth (S. cerevisiae deletion strains, locus YML016C, strain PPZ1, active compounds read low): 1.01 | normalized growth (S. cerevisiae deletion strains, locus YML032C, strain rad52, active compounds read low): 1 | normalized growth (S. cerevisiae deletion strains, locus YML120C, strain ndi1, active compounds read low): 1.04 | normalized growth (S. cerevisiae deletion strains, locus YML124C, strain tub3, active compounds read low): 1 | normalized growth (S. cerevisiae deletion strains, locus YMR058W, strain fet3, active compounds read low): 1.02 | normalized growth (S. cerevisiae deletion strains, locus YMR078C, strain ctf18, active compounds read low): 1.01 | normalized growth (S. cerevisiae deletion strains, locus YMR125W, strain sto1, active compounds read low): 1.06 | normalized growth (S. cerevisiae deletion strains, locus YMR129W, active compounds read low): 1.03 | normalized growth (S. cerevisiae deletion strains, locus YMR205C, strain PFK2, active compounds read low): 0.99 | normalized growth (S. cerevisiae deletion strains, locus YMR223W, strain ubp8, active compounds read low): 0.984 | normalized growth (S. cerevisiae deletion strains, locus YMR231W, strain pep5, active compounds read low): 1.02 | normalized growth (S. cerevisiae deletion strains, locus YMR263W, strain SAP30, active compounds read low): 1 | normalized growth (S. cerevisiae deletion strains, locus YMR307W, strain GAS1, active compounds read low): 0.734 | normalized growth (S. cerevisiae deletion strains, locus YNL067W, strain RPL9B, active compounds read low): 0.992 | normalized growth (S. cerevisiae deletion strains, locus YNL071W, strain lat1, active compounds read low): 1.02 | normalized growth (S. cerevisiae deletion strains, locus YNL128W, strain TEP1, active compounds read low): 0.995 | normalized growth (S. cerevisiae deletion strains, locus YNL153C, strain GIM3, active compounds read low): 1 | normalized growth (S. cerevisiae deletion strains, locus YNL183C, strain NPR1, active compounds read low): 0.968 | normalized growth (S. cerevisiae deletion strains, locus YNL209W, strain ssb2, active compounds read low): 1 | normalized growth (S. cerevisiae deletion strains, locus YNL233W, strain BNI4, active compounds read low): 0.999 | normalized growth (S. cerevisiae deletion strains, locus YNL248C, strain rpa49, active compounds read low): 1.02 | normalized growth (S. cerevisiae deletion strains, locus YNL250W, strain rad50, active compounds read low): 0.991 | normalized growth (S. cerevisiae deletion strains, locus YNL271C, strain bni1, active compounds read low): 1 | normalized growth (S. cerevisiae deletion strains, locus YNL298W, strain CLA4, active compounds read low): 1 | normalized growth (S. cerevisiae deletion strains, locus YNL307C, strain MCK1, active compounds read low): 0.995 | normalized growth (S. cerevisiae deletion strains, locus YNL322C, strain KRE1 (second series), active compounds read low): 1.03 | normalized growth (S. cerevisiae deletion strains, locus YNL322C, strain KRE1, active compounds read low): 1 | normalized growth (S. cerevisiae deletion strains, locus YNR049C, strain mso1, active compounds read low): 1.04 | normalized growth (S. cerevisiae deletion strains, locus YNR052C, strain pop2, active compounds read low): 1 | normalized growth (S. cerevisiae deletion strains, locus YOL006C, strain TOP1, active compounds read low): 0.763 | normalized growth (S. cerevisiae deletion strains, locus YOL012C, strain htz1): 0.976 | normalized growth (S. cerevisiae deletion strains, locus YOL147C, strain pex11, active compounds read low): 1 | normalized growth (S. cerevisiae deletion strains, locus YOR001W, strain rrp6, active compounds read low): 1.02 | normalized growth (S. cerevisiae deletion strains, locus YOR061W, strain CKA2, active compounds read low): 1 | normalized growth (S. cerevisiae deletion strains, locus YOR069W, strain VPS5, active compounds read low): 1 | normalized growth (S. cerevisiae deletion strains, locus YOR070C, strain gyp1, active compounds read low): 1 | normalized growth (S. cerevisiae deletion strains, locus YOR080W, strain dia2, active compounds read low): 1.02 | normalized growth (S. cerevisiae deletion strains, locus YOR083W, strain WHI5, active compounds read low): 1.01 | normalized growth (S. cerevisiae deletion strains, locus YOR106W, strain vam3, active compounds read low): 0.983 | normalized growth (S. cerevisiae deletion strains, locus YOR136W, strain idh2, active compounds read low): 0.984 | normalized growth (S. cerevisiae deletion strains, locus YOR144C, strain elg1, active compounds read low): 0.993 | normalized growth (S. cerevisiae deletion strains, locus YOR184W, strain ser1, active compounds read low): 0.952 | normalized growth (S. cerevisiae deletion strains, locus YOR231W, strain MKK1, active compounds read low): 0.998 | normalized growth (S. cerevisiae deletion strains, locus YOR265W, strain rbl2, active compounds read low): 1.02 | normalized growth (S. cerevisiae deletion strains, locus YOR270C, strain vph1, active compounds read low): 1.04 | normalized growth (S. cerevisiae deletion strains, locus YOR290C, strain snf2, active compounds read low): 1.02 | normalized growth (S. cerevisiae deletion strains, locus YOR316C, strain cot1, active compounds read low): 0.996 | normalized growth (S. cerevisiae deletion strains, locus YPL051W, strain arl3, active compounds read low): 0.999 | normalized growth (S. cerevisiae deletion strains, locus YPL055C, strain LGE1, active compounds read low): 0.988 | normalized growth (S. cerevisiae deletion strains, locus YPL078C, strain atp4, active compounds read low): 1.05 | normalized growth (S. cerevisiae deletion strains, locus YPL106C, strain sse1, active compounds read low): 0.993 | normalized growth (S. cerevisiae deletion strains, locus YPL240C, strain hsp82, active compounds read low): 1.01 | normalized growth (S. cerevisiae deletion strains, locus YPL241C, strain CIN2, active compounds read low): 1 | normalized growth (S. cerevisiae deletion strains, locus YPL256C, strain CLN2, active compounds read low): 0.961 | normalized growth (S. cerevisiae deletion strains, locus YPR119W, strain clb2, active compounds read low): 0.992 | normalized growth (S. cerevisiae deletion strains, locus YPR141C, strain kar3, active compounds read low): 0.998 | normalized growth (S. cerevisiae deletion strains, locus YPR163C, strain tif3, active compounds read low): 0.99 | normalized growth (S. cerevisiae deletion strains, locus YPR167C, strain met16, active compounds read low): 1 | normalized growth (S. cerevisiae deletion strains, strain wtn01, active compounds read low): 0.989 | normalized growth (S. cerevisiae strains, strain wild type, active compounds read low): 0.997
